Test results published in the supplement of paper PMC11006884.
Targets with a hit are over-represented here; the source holds about 6,500 in all. About 2% of all pairs of compound and target were hits.

The targets below were run with COC(=O)C#Cc1ccccc1 [methyl 3-phenylpropiolate] (assay: log2 ratio of iodoacetamide-alkyne labeling of the cysteine site, DMSO over compound (competition); higher = stronger covalent engagement of the cysteine by the compound, active = 1 or more). Settings: 500 µM; treatment time 1 h; system: HEK293T cell lysate.
Method in brief: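 HEK293T lysate (2 mg/mL) was treated with DMSO or electrophile (500 µM, 1 h, ambient temperature), then iodoacetamide alkyne (1 h), clicked to sCIP-TMT reagents, pooled, trypsin-digested overnight at 37 °C, streptavidin-enriched and acid-eluted. Peptides were run on Orbitrap Eclipse LC-MS/MS with FAIMS and quantified in FragPipe. The log2 competition ratio per cysteine is mean control-channel over mean compound-channel reporter intensity. Duplicate channels and three replicates were used, and cysteines quantified in only one replicate were excluded.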

Sequence of UniProt P25685 (P25685 whole entry, looked up): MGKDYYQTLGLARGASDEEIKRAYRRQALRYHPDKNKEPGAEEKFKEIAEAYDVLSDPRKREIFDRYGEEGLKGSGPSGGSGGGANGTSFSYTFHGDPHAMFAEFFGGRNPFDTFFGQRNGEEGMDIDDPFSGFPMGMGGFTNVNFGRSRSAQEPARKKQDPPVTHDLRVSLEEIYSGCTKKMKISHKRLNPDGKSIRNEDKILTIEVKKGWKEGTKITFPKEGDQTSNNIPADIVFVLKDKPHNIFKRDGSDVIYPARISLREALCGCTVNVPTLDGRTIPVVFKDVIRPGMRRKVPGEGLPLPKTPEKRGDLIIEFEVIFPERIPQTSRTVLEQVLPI
Sequence of UniProt P13489 (P13489 whole entry, looked up): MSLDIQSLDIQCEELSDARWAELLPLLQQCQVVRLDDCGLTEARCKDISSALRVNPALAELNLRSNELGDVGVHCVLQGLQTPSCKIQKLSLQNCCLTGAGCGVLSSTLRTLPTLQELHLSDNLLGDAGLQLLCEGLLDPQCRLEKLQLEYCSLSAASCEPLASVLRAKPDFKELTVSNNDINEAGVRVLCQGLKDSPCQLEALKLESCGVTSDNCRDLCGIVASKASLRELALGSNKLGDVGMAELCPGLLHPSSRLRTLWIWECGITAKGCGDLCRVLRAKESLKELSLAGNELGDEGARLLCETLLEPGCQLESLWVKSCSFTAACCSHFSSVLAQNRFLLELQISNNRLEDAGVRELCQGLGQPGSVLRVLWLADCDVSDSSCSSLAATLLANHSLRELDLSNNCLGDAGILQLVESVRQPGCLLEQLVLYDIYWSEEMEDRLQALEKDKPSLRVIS
Sequence of UniProt P11310 (P11310 whole entry, looked up): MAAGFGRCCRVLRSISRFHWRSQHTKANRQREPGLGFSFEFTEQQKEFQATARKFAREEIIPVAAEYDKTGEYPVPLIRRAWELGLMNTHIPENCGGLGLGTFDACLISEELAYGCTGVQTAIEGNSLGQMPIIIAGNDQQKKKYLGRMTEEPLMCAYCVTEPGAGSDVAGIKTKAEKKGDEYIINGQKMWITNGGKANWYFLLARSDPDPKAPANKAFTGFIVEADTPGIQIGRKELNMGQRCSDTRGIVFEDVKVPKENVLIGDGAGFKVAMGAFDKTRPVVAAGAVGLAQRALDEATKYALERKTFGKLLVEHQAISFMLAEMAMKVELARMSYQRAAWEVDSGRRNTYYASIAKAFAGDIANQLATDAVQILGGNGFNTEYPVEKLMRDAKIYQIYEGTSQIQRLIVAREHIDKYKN
Sequence of UniProt P30825 (P30825 whole entry): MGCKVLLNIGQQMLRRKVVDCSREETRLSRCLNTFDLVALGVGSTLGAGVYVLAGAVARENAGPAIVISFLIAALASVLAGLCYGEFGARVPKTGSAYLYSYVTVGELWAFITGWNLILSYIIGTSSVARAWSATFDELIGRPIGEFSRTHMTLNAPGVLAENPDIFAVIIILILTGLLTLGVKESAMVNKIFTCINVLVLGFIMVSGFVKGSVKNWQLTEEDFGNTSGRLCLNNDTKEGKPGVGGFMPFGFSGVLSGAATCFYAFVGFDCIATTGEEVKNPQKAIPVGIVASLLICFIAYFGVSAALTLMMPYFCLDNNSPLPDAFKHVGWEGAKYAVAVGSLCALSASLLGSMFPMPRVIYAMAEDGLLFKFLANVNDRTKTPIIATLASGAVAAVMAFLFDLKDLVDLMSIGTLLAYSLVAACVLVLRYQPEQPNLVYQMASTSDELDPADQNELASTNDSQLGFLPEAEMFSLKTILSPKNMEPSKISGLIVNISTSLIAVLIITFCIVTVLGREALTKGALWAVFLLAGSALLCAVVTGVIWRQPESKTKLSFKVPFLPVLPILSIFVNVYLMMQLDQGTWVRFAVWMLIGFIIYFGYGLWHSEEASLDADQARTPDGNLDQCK
Sequence of UniProt P42765 (P42765 whole entry, looked up): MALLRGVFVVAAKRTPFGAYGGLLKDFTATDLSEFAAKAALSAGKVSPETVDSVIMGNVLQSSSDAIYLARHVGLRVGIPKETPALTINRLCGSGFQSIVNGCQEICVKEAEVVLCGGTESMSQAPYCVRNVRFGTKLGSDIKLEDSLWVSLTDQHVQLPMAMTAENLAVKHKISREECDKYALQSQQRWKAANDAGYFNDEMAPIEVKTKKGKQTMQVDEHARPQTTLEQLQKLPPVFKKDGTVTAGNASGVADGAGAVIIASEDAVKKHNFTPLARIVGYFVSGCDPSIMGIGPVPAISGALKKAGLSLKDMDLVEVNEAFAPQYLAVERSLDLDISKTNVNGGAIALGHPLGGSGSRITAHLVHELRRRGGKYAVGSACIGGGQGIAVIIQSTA
Sequence of UniProt P31153 (P31153 whole entry, looked up): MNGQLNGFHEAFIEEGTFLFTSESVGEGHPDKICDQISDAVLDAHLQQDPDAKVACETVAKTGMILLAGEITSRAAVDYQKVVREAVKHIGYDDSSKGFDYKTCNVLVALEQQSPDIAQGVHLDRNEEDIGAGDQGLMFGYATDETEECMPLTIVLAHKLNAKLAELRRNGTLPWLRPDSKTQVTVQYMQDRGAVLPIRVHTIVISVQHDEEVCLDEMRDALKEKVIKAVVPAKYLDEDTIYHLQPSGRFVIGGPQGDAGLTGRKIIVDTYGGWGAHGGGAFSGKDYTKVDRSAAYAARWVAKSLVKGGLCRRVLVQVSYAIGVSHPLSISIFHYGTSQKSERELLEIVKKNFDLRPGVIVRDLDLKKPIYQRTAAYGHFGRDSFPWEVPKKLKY
Sequence of UniProt P13807 (P13807 whole entry, looked up): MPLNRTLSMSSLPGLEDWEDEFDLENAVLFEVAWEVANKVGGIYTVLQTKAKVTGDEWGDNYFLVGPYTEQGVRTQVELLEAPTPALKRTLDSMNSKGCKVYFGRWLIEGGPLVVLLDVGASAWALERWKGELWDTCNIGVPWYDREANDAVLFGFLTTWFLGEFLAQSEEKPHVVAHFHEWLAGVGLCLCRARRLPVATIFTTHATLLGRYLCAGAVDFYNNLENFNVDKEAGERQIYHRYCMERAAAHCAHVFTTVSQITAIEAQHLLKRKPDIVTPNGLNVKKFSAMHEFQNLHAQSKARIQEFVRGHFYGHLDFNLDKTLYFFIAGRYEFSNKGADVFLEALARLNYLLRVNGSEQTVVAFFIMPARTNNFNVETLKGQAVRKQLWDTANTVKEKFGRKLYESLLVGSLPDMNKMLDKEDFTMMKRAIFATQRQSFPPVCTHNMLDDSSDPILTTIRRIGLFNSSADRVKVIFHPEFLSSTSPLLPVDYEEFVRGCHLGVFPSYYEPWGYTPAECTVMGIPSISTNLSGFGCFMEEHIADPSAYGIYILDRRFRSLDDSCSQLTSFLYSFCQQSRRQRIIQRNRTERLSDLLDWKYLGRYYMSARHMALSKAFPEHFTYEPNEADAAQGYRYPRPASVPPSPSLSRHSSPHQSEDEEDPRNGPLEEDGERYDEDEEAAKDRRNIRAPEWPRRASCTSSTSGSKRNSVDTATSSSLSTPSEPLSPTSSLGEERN
Sequence of UniProt P27695 (P27695 whole entry, looked up): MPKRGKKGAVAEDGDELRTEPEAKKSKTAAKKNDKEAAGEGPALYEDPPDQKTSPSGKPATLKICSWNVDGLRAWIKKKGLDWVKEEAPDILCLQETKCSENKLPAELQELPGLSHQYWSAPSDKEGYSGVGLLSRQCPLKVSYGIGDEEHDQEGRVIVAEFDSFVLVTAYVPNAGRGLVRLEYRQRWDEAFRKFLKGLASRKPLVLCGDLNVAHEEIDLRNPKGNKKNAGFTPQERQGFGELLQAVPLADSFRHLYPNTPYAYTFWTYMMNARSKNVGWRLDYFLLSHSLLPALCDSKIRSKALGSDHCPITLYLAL
Sequence of UniProt P08238 (P08238 whole entry, looked up): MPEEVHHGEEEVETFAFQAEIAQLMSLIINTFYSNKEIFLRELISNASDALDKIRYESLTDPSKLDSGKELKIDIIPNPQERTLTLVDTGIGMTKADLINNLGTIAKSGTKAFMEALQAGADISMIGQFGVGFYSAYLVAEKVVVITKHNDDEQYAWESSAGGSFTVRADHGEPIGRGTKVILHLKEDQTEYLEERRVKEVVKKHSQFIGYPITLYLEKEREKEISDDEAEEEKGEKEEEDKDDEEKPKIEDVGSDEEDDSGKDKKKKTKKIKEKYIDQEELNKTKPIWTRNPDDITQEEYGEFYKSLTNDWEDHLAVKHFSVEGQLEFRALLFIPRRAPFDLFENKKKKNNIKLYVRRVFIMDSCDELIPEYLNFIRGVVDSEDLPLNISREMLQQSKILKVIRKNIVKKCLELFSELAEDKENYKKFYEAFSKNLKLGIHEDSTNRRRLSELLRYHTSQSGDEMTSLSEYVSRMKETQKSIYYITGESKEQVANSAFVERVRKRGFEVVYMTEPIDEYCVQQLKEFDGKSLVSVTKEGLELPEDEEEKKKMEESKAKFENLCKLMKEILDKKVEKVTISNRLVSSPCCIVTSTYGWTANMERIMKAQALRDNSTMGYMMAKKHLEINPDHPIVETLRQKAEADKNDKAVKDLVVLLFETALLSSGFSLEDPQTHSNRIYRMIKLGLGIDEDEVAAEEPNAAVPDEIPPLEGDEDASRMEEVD
Sequence of UniProt P07954 (P07954 whole entry, looked up): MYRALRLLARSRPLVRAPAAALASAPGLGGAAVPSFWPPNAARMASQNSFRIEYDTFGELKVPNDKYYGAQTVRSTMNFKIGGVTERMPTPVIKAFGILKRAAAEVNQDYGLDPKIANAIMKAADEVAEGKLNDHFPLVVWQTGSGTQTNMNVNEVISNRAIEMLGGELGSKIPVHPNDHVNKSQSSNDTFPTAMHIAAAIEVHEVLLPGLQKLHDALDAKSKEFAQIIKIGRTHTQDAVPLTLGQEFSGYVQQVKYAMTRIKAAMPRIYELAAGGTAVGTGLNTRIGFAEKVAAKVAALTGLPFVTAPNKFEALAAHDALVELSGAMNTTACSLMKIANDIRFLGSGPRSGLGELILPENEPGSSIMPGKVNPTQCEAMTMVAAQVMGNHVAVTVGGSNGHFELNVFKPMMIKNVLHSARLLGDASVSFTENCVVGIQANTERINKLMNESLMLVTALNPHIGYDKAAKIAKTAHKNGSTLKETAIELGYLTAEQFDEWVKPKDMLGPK

| Target | log2 ratio of iodoacetamide-alkyne labeling |
| --- | --- |
| APEX1 C93 (UniProt P27695) | 0.0645 (inactive) |
| MAT2A C104 (UniProt P31153) | 0.274 (inactive) |
| CA2 C205 (UniProt P00918) | -0.11 (inactive) |
| BSG C242 (UniProt P35613) | 0.215 (inactive) |
| HSP90AB1 C521 (UniProt P08238) | 0.298 (inactive) |
| PAICS C81 (UniProt P22234) | 0.248 (inactive) |
| FASN C1992 (UniProt P49327) | 0.0894 (inactive) |
| ACAA2 C128 (UniProt P42765) | 1.22 (active) |
| MBD3 C172 (UniProt O95983) | 0.114 (inactive) |
| OAT C306 (UniProt P04181) | 0.00204 (inactive) |
| HNRNPM C694 (UniProt P52272) | 0.0717 (inactive) |
| EPRS C92 (UniProt P07814) | 0.571 (inactive) |
| CPSF4 C110 (UniProt O95639) | -0.138 (inactive) |
| FASN C1118 (UniProt P49327) | 0.203 (inactive) |
| RPS3 C97 (UniProt P23396) | 2.45 (active) |
| ACSL3 C652 (UniProt O95573) | -0.112 (inactive) |
| CCT3 C475 (UniProt P49368) | 0.185 (inactive) |
| MYH9 C1379 (UniProt P35579) | 0.164 (inactive) |
| RRM1 C26 (UniProt P23921) | 0.0708 (inactive) |

| Target | log2 ratio of iodoacetamide-alkyne labeling |
| --- | --- |
| ACADM C156 (UniProt P11310) | 0.666 (inactive) |
| GSR C102 (UniProt P00390) | 0.154 (inactive) |
| GYS1 C699 (UniProt P13807) | 0.526 (inactive) |
| HNRNPM C653 (UniProt P52272) | 0.0149 (inactive) |
| UniProt P35568_C494 | 0.123 (inactive) |
| RPS5 C66 (UniProt P46782) | 2.5 (active) |
| AKT2 C297 (UniProt P31751) | 0.698 (inactive) |
| DNAJB1 C267 (UniProt P25685) | 0.268 (inactive) |
| IARS C433 (UniProt P41252) | -0.0103 (inactive) |
| FH C333 (UniProt P07954) | 0.338 (inactive) |
| RNH1 C85 (UniProt P13489) | 0.0022 (inactive) |
| SLC7A1 C628 (UniProt P30825) | 0.105 (inactive) |
| UniProt P14618_C49 | -0.193 (inactive) |
| GALK1 C170 (UniProt P51570) | 0.0992 (inactive) |
| MKI67 C2206 (UniProt P46013) | 0.603 (inactive) |
| DNAJA1 C149 (UniProt P31689) | 0.14 (inactive) |
| LRPPRC C208 (UniProt P42704) | 0.123 (inactive) |
| ANXA7 C285 (UniProt P20073) | 0.0794 (inactive) |
